# Measured values: PubChem BioAssay AID1851 (National Center for Advancing Translational Sciences (NCATS), 2009)
# Several values for one entry are separate records, joined by “and”; a condition that tells them apart may be missing. Equal values may be shown once. Screen size: about 16,000 compounds; about 5,800 (36%) were called active. About 23% were inconclusive and are not listed. Some of the results follow. A number with no mark means an inactive call. The call rests on the fitted dose curve; in most records, active means well fitted curve in the direction sought with a large enough effect; inconclusive means small, poorly fitted or top-dose-only effect, or effect the other way; inactive means no such curve, though single readings can be large or run the other way.
# Target: Cytochrome P450 2C19 (Homo sapiens) (UniProt P33261)
# Sequence (P33261 whole entry, looked up): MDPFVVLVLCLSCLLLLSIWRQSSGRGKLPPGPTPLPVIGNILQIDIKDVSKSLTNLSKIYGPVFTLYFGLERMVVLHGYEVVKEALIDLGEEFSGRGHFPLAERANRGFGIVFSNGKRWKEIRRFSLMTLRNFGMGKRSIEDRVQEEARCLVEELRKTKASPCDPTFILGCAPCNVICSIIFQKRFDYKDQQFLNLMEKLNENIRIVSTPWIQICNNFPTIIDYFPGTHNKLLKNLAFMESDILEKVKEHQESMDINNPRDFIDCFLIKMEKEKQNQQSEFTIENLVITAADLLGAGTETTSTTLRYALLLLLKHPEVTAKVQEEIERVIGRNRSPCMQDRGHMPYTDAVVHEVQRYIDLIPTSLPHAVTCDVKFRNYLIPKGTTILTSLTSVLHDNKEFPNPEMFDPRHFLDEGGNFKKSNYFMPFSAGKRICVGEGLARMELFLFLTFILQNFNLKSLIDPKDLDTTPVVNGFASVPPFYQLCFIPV
# Assay: Cytochrome panel assay with activity outcomes
# Details: recombinant CYP, pro-luciferin dealkylation, luminescence, p450-cyp2c19; series mostly up to 57.1 µM; activity, negative = inhibition: at the top concentration
# On the % scale 0 is the no-effect control and ±100 the full control effect.
SMILES,AC50,"activity, negative = inhibition"
CCOc1ccccc1C1C(C#N)=C(N)Oc2n[nH]c(CC)c21 (stereo unspecified),6310 nM (active),–
CCON=C1C(C)(C)C(C)(C)C(C)(C)C1(C)C,–,-8.06% [at 11.4 µM]
COc1ccc(-n2ccnc2SCC(=O)Nc2ccc(OC)cc2OC)cc1,1410 nM (active),–
COC(=O)C/C=C\[C@@H](C)[C@@H](/C=N\O[C@@H](C)c1cn([C@H]2COC[C@H]2O)nn1)NS(=O)(=O)c1ccc(C)cc1,–,-9.22% [at 11.4 µM]
COc1ccc(O[C@H]2C=C[C@@H](c3ccccc3)O[C@H]2CO/N=C(/C)CCC(=O)OC[C@@H]2O[C@H](c3ccccc3)C=C[C@@H]2Oc2ccc(OC)cc2)cc1,100 nM (active),–
C[C@H]1COC(=O)[C@H](Cc2ccccc2)NC(=O)[C@@H](C)COC(=O)[C@H](Cc2ccccc2)NC1=O,–,-17.3% [at 11.4 µM]
CSCC[C@H](NC(=O)c1nn(C)c(=O)c2ccccc12)c1nc2ccccc2[nH]1,14100 nM (active),–
O=C(Nc1cc(Sc2ccccn2)cc([N+](=O)[O-])c1)c1ccc(Cl)cc1,3160 nM (active),–
Cc1cccc(NC(=O)C23CCC(C)(C2Br)C3(C)C)c1 (stereo unspecified),4470 nM (active),–
COc1ccc(O[C@H]2C=C[C@@H](c3ccccc3)O[C@H]2COC(=O)CC/C(C)=N\OC[C@@H](O)[C@H]2O[C@H]3OC(C)(C)O[C@H]3[C@@H]2O)cc1,5.01 nM (active),–
O=c1c(-c2cccc(Cl)c2)nc2cncnc2n1C1CC1,–,-21.7%
O=c1ccc(-c2ccccc2)n[nH]1,–,13.5% [at 11.4 µM]
CC(C)(CCc1nc2ccccc2[nH]1)C(=O)O,–,-0.413% [at 11.4 µM]
O=C(O)/C(=C/c1c(C(=O)O)[nH]c2cc(Cl)cc(Cl)c12)c1ccccc1,inactive,–
CO[C@H]1C[C@@H](O[C@@H]2[C@H](C)[C@H](O[C@@H]3O[C@@H](C)C[C@@H](N(C)C)[C@@H]3O)[C@H](C)C[C@]3(CO3)C(=O)[C@H](C)[C@H](O)[C@H](C)[C@H](C)OC(=O)[C@@H]2C)O[C@@H](C)[C@H]1O,–,-29.6% [at 25.6 µM]
CCCNC(=O)OC[C@@H]1O[C@H](CCO/N=C2\c3cc(OC)ccc3O[C@H](c3cccc(OC)c3)[C@H]2O)C=C[C@@H]1Oc1ccc(OC)cc1,1580 nM (active),–
COc1ccccc1CCn1c(=O)c(CCc2ccccc2)nc2cncnc21,3160 nM (active),–
O=C(O)CCCSc1ccccc1,–,31.6% [at 11.4 µM]
Cc1cc2c(nc1C)CCCN2C[C@H](O)CN1CCCc2nc(-c3ccc(Br)cc3)ccc21,–,-41.3% [at 11.4 µM] and -36.7% [at 11.4 µM]

SMILES,AC50,"activity, negative = inhibition"
Cc1ccc(NC(=S)Nc2ccc(Br)cc2)cc1,562 nM (active),–
O=c1cnc2cnc(N3CCOCC3)nc2n1C[C@H]1CCCO1,inactive,–
CC(=O)OC[C@@H]1O[C@@H](O/N=C2/C[C@@H](O)[C@@H](O)[C@@H]3[C@@H]4C(=O)N([C@@H](C)c5ccccc5)C(=O)[C@H]4CC[C@@H]23)[C@H](OC(C)=O)[C@H](OC(C)=O)[C@@H]1OC(C)=O,–,23% [at 11.4 µM]
C[C@@H]1C[C@H](OC(=O)c2ccccc2O)CC(C)(C)C1,10000 nM (active),–
O=c1cnc2cnc(Nc3ccccc3)nc2n1C[C@H]1CCCO1,–,-34.8%
CC1=C(C(=O)OCc2ccccc2)C(c2cccnc2)c2c(n(C)c(=O)n(C)c2=O)N1 (stereo unspecified),1000 nM (active),–
COC(=O)C/C=C\[C@@H](C)[C@@H](/C=N\OC[C@@H]1O[C@H](c2ccccc2)C=C[C@@H]1Oc1ccc(OC)cc1)OC,1580 nM (active),–
COc1ccc(-n2c(=O)c(-c3cn(C)c4ccccc34)nc3cncnc32)cc1,15800 nM (active),–
C=CCN=C(NC#N)SCc1ccccc1,14100 nM (active),–
Cc1cccc(NC(=S)Nc2ccc(Br)cc2)c1,708 nM (active),–
CCOC(=O)CCCc1c[nH]c2ccccc12,5010 nM (active),–
O=C(O)c1ccc(OCc2ccccc2)c(Cl)c1,–,18.7% [at 11.4 µM]
O=C(O)c1cc(S(=O)(=O)N2CCCCC2)ccc1F,–,-3.99%
CCOc1ccc(/C=C2\C(=O)c3ccccc3OC2c2ccccc2)cc1 (stereo unspecified),1120 nM (active),–
Cc1cccc(C)c1OCC(O)CNC(C)(C)C (stereo unspecified),–,-19.1%
CC(C)=CCNc1ncnc2nc[nH]c12,–,26.8% [at 11.4 µM]
CC1CCN(c2cc(N3CCC(C)CC3)c([N+](=O)[O-])cc2/C=C(\C#N)c2nn(-c3ccccc3)c(N)c2C#N)CC1,447 nM (active),–
O=c1cnc2cnc(Nc3ccccc3)nc2n1CCc1ccccc1,2000 nM (active),–
O=C(CSc1nnc(CNc2ccc(F)cc2)o1)OC1CCCCC1,11200 nM (active),–

SMILES,AC50,"activity, negative = inhibition"
O=C(CSc1n[nH]c(-c2ccccc2O)n1)N1CCCc2ccccc21,2510 nM (active),–
COc1ccc(-n2c(=O)c(-c3cn(C)c4ccccc34)nc3cnc(OC)nc32)cc1,–,-5%
O=C(c1cnccn1)N1CCC2(CC1)CN(Cc1cc(C(F)(F)F)cc(C(F)(F)F)c1)C2,–,-28.5%
COc1ccc(/C=C/C(=O)NCc2cn(C)nc2C)cc1COc1ccc(Br)cc1,3980 nM (active),–
CCCCN(Cc1ccccc1)C(=O)c1cnc2n(c1=O)CCS2,–,8.84%
O=C(CCCCC(=O)Nc1c(I)cc(I)c(C(=O)O)c1I)Nc1c(I)cc(I)c(C(=O)O)c1I,–,2.67% [at 25.6 µM]
CN(C(=O)c1cnc(N2CCN(c3ncccn3)CC2)c2ccccc12)c1ccc(Cl)cc1,1580 nM (active),–
CCNc1ncc2ncc(=O)n(CCc3ccccc3)c2n1,631 nM (active),–
O=CN[C@@H](Cc1cnc[nH]1)C(=O)O,–,6.59% [at 11.4 µM]
CN1CCN(c2nc(-c3cccnc3)nc3ccccc23)CC1,–,-26.6%
COc1ccccc1CCn1c(=O)c(-c2ccccc2)nc2cncnc21,631 nM (active),–
CN(C)/N=N\c1nc[nH]c1C(N)=O,–,30.5% [at 25.6 µM]
COc1c(O)cc2c(c1O)[C@@H]1O[C@@H](CO)[C@@H](O)[C@@H](O)[C@@H]1OC2=O,–,32.9% [at 25.6 µM]
c1ccc(CCNCc2ccco2)nc1,–,-13.9% [at 11.4 µM]
O=C(Nc1ccccc1Cl)c1ccn[nH]1,–,14.8%
COc1ncc2ncc(=O)n(Cc3ccc(F)cc3)c2n1,7940 nM (active),–
COc1ncc2nc(-c3ccccc3)c(=O)n(C)c2n1,–,-34.3%
Cc1cc(NC(=O)C2C3C(=O)N(Cc4ccc(Cl)cc4)C(C(=O)NC(C)(C)C)C34C=CC2(C)O4)no1 (stereo unspecified),–,-3.6%
